Compounds with a hit are over-represented: about 4.7% of the library has one in this group of screens.
TRHR enhancer = qHTS for Small Molecule Agonists and Allosteric Enhancers of Human TRH Receptor: Primary Screen for Enhancers | TRHR cells, fluo-8 calcium fluorescence, EC20 TRH enhancement | enhancement, % at 2 µM | 0.66% of 360,000 active | AID 493056, 2011; in the data active = enhancement above about 30%
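Enhancer read-out: after compound pinning and an initial kinetic agonist-mode read, an EC20 of TRH (10 nM final) was injected and fluo-8 calcium signal (Ex 480/Em 530) followed at 1 s/cycle for 100 cycles in TRHR-expressing cells.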
D1 antagonist = Antagonist of Human D 1 Dopamine Receptor: qHTS; D(1A) dopamine receptor (Homo sapiens), P21728; HEK293 TREx D1 cells, calcium flux, dopamine EC80; hits give low values; activity change, negative = inhibition, % at 10 µM; 3.2% of 360,000 active; AID 504652, 2011; in the data active = activity change below about -30%
Target sequence (P21728 whole entry, looked up): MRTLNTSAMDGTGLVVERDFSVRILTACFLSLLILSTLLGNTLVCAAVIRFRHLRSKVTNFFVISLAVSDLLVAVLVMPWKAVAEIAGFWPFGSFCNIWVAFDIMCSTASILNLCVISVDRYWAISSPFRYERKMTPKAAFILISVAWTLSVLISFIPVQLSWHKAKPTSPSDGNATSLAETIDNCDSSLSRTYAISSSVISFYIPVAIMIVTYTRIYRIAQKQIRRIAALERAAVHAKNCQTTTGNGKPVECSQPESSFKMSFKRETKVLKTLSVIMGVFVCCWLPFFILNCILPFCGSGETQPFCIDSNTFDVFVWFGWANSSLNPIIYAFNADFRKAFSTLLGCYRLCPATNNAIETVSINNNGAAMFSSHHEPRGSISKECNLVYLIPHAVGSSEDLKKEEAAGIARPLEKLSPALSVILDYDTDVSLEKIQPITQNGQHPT
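Tetracycline-induced HEK293 Trex D1 cells, force-coupled to calcium, dye-loaded; compounds added and read 180 s, then EC80 dopamine added and calcium flux tracked kinetically another 180 s.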
D1 potentiator = Potentiators of Human D1 Dopamine Receptor: qHTS; D(1A) dopamine receptor (Homo sapiens), P21728; HEK293 TREx D1 cells, calcium flux, dopamine EC20 potentiation; potentiation, % at 10 µM; 0.036% of 360,000 active; AID 504651, 2011; in the data active = potentiation above about 30%
TRHR ag = qHTS for Small Molecule Agonists and Allosteric Enhancers of Human TRH Receptor: Primary Screen for Agonists; Thyrotropin-releasing hormone receptor (Homo sapiens), P34981; TRHR cells, calcium flux fluo-8, FDSS agonist mode; activation, % at 2 µM; 0.18% of 360,000 active
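Steps: seed TRHR cells overnight; add fluo-8 no-wash Ca dye, RT 30 min–1.5 h; record 10 s baseline; pin-transfer compounds; monitor fluorescence 1 cycle/s for the agonist window. Calcium increases flag candidate agonists.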
D1 ag = Allosteric Agonists of the Human D1 Dopamine Receptor: qHTS; activation, % at 2 µM; HEK293 T-REx D1 cells, calcium flux, agonist mode; 1% of 360,000 active
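Inducible HEK293 T-REx D1 cells, force-coupled to calcium signalling, were plated at 4000 cells/well with tetracycline and held overnight at 30 C. After no-wash calcium dye loading, compound-evoked calcium rise over 180 s flagged agonists.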
Each line names hits and unclear results; the compound was inactive in the other large screens. Rule as the data show it, unless noted: active = activation above about 30%; inactive = the rest.

CCc1ccccc1NC(=O)Cn1ccn(-c2cc(C)cc(C)c2)c(=O)c1=O	none
Cc1ccc(NC(=O)c2c(Nc3ccccc3C)sc(C(=O)c3ccccc3)c2N)cc1	none
c1ccc(N2CCN(c3nc(NCc4ccco4)c4ccccc4n3)CC2)cc1	D1 antagonist -77.6
CC(Nc1ccc(S(=O)(=O)N2CCN(C)CC2)cc1[N+](=O)[O-])c1ccccc1 (stereo unspecified)	D1 antagonist -73
CC(C)CC(NC(=O)C1CCCCC1)C(=O)Nc1cccc(C(F)(F)F)c1 (stereo unspecified)	none
CCOC(=O)N1CCC(Nc2c(NCCCOC)c(=O)c2=O)CC1	D1 antagonist -34
CCCNC(=S)Nc1cccc(C(F)(F)F)c1	none
Cc1ccc(CNC(=O)Cc2coc3cc(C)cc(C)c23)cc1	none
Cc1ccc(OCC(=O)NNC(=S)NC(=O)C2CC2)c(C)c1	none
COc1cccc(C(=O)NCCS(=O)(=O)N(C)C2CCCCC2)c1	none
CC(C)c1ccc(S(=O)(=O)c2cn(CC(=O)Nc3ccc(F)cc3)c3ccccc3c2=O)cc1	none
CCOc1ncccc1C(=O)OCC(=O)Nc1ccc(S(=O)(=O)N2CCCC2)cc1	D1 antagonist -56
COC(=O)c1cc(NC(=O)c2cccc(Cl)c2)c(=O)oc1/C=C/Nc1cc(C)cc(C)c1	D1 antagonist -34, TRHR ag 38, D1 ag 102
Cc1ccccc1NC(=O)N1CCC(C(=O)c2ccc(F)cc2)CC1	none
Cc1cc(C)cc(Nc2cc(C(=O)NC3CCC(C)CC3)c3ccccc3n2)c1 (stereo unspecified)	TRHR enhancer 33
Cc1cc(C)cc(Nc2cc(C(=O)NC3CCCCC3)c3ccccc3n2)c1	none
CC(C)N(C(=O)CN1CCN(C(=O)C2COc3ccccc3O2)CC1)C(C)C (stereo unspecified)	none
Oc1cccc(Nc2nc(O)c(/C=C3\C=Nc4ccccc43)s2)c1	D1 ag 34
CSc1nnc(C)c(/C=C/NOCc2ccc(Cl)cc2)n1	none
Cc1ccccc1NC(=O)c1c(NC(=O)c2ccncc2)sc2c1CCC(C(C)(C)C)C2 (stereo unspecified)	none
N#CC1=C2SCN(C3CCCCC3)CN2C(=O)CC1c1ccc(Cl)cc1 (stereo unspecified)	D1 antagonist -60
CC(=O)Nc1ccc(S(=O)(=O)N(C)CC(=O)N(C)Cc2sccc2C)cc1	D1 antagonist -32.0
O=C(O)Cc1nnc(-c2cc3ccccc3[nH]2)s1	D1 antagonist -37
CCN(CC)c1ccc(C(=O)O)cc1	none
Cc1ccc(CNc2ncnc3c2cnn3-c2ccccc2)cc1	D1 ag 53
Cc1ccc(-c2cc(Cc3ccc(F)cc3)c(=O)[nH]n2)cc1	D1 antagonist -47
O=S(=O)(c1ccc2c(c1)OCCO2)N1CCN(S(=O)(=O)c2c(Cl)cc(C(F)(F)F)cc2Cl)CC1	none
COc1ccc(C)cc1NC(=O)C(=O)NCCc1sc(-c2ccc(Cl)cc2)nc1C	none
O=C(CCC(=O)N1CCOc2ccccc21)NCCCN1CCN(Cc2ccccc2)CC1	D1 antagonist -38.5
O=C(NCC(c1ccco1)N1CCCCC1)c1ccc(NS(=O)(=O)c2ccc(F)cc2)cc1 (stereo unspecified)	none
Cc1cc(C(=O)NN)c2cc(Br)ccc2n1	D1 antagonist -35
CC1CCN(c2ncnc3ccccc23)CC1	D1 antagonist -34.4
CCOc1ccc(Nc2cc(C)nc(N3CCOCC3)n2)cc1	none
CCN(CC)c1nc2c(S(=O)(=O)c3cccc(Cl)c3)nnn2c2ccsc12	D1 antagonist -40
Cn1c(=O)n(CCc2ccccc2)c(=O)c2c1nc1n2CCN1c1ccc(Cl)cc1	none
O=[N+]([O-])c1ccc(C2=NN(c3ccccc3)C(c3ccco3)C2)cc1 (stereo unspecified)	D1 antagonist -67, TRHR ag 59, D1 ag 296
O=C(NCc1nnc(SCC(=O)N2CCCC2)o1)c1c(F)cccc1F	none
COc1ccc(C(=O)NCCNc2ccc([N+](=O)[O-])cc2)cc1	none (no result: D1 antagonist)
Oc1ccc(-c2nnc(Nc3cccc(O)c3)c3ccccc23)cc1	none
Cc1ccc(SC(C)C(=O)Nc2ccc(S(=O)(=O)N3CCOCC3)cc2)cc1 (stereo unspecified)	D1 ag 46
O=C1c2ccccc2C(Nc2cccnc2)N1Cc1ccccc1 (stereo unspecified)	none
CCOc1cc(CNCCCN2CCOCC2)cc(Br)c1OCc1ccccc1Cl	D1 ag 67
CC(C)CNC(=O)COC(=O)c1n[nH]c2ccccc12	D1 antagonist -51
CCc1ccccc1N(CC)C(=O)CCc1nc(-c2ccc(C)cc2)no1	D1 ag 34.2
CC(C)(C)NCC(O)Cn1cc(C=O)c2ccccc21 (stereo unspecified)	none
COc1ccc(CNC(=O)CCn2c(=O)c3cccn3c3ccc(F)cc32)cc1OC	D1 antagonist -43.0
c1coc(CNc2nc(N3CCCCC3)nc3ccccc23)c1	D1 antagonist -31.7
COc1ccc(OCc2nc3ccccc3n2Cc2ccccc2Cl)cc1	none
Cc1ccc(S(=O)(=O)N(C)C)cc1NC(=O)COC(=O)CC1CCCC1	none
O=C(O)Cc1ccc(NC(=O)c2ccc3c(c2)C(=O)N(CC2CCCO2)C3=O)cc1 (stereo unspecified)	D1 antagonist -39.0
COc1cc(/C=C/C(=O)c2ccc([N+](=O)[O-])o2)ccc1O	none
COc1ccc(CNc2ncc(-c3ccccc3)n2C)c(OC)c1OC	D1 antagonist -30.2
C/C(=N\NC(=O)Cc1cccn1C)c1ccc2ccccc2c1	D1 antagonist -36.3
CN1CCN(CCOCCOc2ccc(Br)cc2Cl)CC1	none
CCOC(=O)c1ccccc1NC(=O)CC(C)CC(=O)O (stereo unspecified)	none
Cc1noc(/C=C/N(C)C)c1S(=O)(=O)N1CCC(C(=O)Nc2ccc(Cl)cc2)CC1	D1 antagonist -45
O=C(N/N=C/c1ccc([N+](=O)[O-])o1)c1ccc(NS(=O)(=O)c2cccs2)cc1	D1 antagonist -89
CCN(C(=O)c1cc2c(=O)oc3ccc(C)cc3c2s1)c1ccccc1C	none
CCN1CCN(C(c2cccc(F)c2)c2c(O)cc(C)n(CCOC)c2=O)CC1 (stereo unspecified)	none

Compound activity deposited in PubChem by National Center for Advancing Translational Sciences (NCATS).
